Screening data deposited in PubChem BioAssay by National Center for Advancing Translational Sciences (NCATS).
Only some compounds are listed: those with a hit (about 10% of all), similar ones and a draw of the others.
HP1b chromo inh: inhibitors of HP1-beta chromodomain binding to methylated histone tails. AID 540317. Potency, µM (series often up to 114 µM), for inactives: at the top dose activity change, negative = inhibition, hits mostly inhibitors. AlphaScreen HP1-beta / biotin-H3K9me3 peptide binding. actives 0.56% (n = 390,000); also: potency is read from the fitted curve at half-maximal effect; nearly all actives have a fitted effect of over 70% in size
Target sequence (P83916 whole entry, looked up): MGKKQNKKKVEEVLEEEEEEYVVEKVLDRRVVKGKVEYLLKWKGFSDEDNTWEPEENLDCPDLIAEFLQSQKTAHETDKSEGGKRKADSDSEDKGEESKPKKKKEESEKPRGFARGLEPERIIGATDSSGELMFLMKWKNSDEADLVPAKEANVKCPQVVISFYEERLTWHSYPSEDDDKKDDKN
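AlphaScreen: HP1-beta (50 nM) preformed 30 min with biotin-H3(1-18)K9me3 peptide (50 nM) in PBS pH 7.4, 0.01% Tween-20. Compound added for 30 min at RT, then streptavidin donor/nickel chelate acceptor beads (10 ug/mL) for 30 min.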
BAZ2B block: blocks human BAZ2B; Q9UIF8; AlphaScreen BAZ2B-H3K14Ac peptide displacement; Potency, µM (doses to about 114 µM), inactives show at the top dose activity change, negative = inhibition, most hits filed as inhibitors; actives 4.4% (n = 360,000); also: potency is read from the fitted curve at half-maximal effect; % is scaled to controls: 0 for no effect and ±100 for the full control effect; nearly all actives have a fitted effect of over 60% in size
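BAZ2B 50 nM plus b-H3(5-23)K14Ac 50 nM, PBS pH 7.4/0.01% Tween-20, 30 min RT; compound added (max 110 uM), 30 min RT; streptavidin donor/Ni-chelate acceptor beads 10 ug/mL final, 20 min dark; AlphaScreen read.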
JMJD2A Tudor inh: blocks the human JMJD2A Tudor domain | O75164 | AlphaScreen JMJD2A-Tudor / H3K4me3 peptide binding | Potency, µM (titrated, usually from 114 µM), for inactives: top-dose activity change, negative = inhibition, most hits filed as inhibitors | actives 4.4% (n = 390,000) | AID 504339; also: potency is read from the fitted curve at half-maximal effect; % is scaled to controls: 0 for no effect and ±100 for the full control effect; nearly all actives have a fitted effect of over 50% in size
G9a inh: blocks human histone lysine methyltransferase G9a; G9a H3K9 monomethylation, AlphaScreen, 2 h; actives 8.8% (n = 350,000); Q96KQ7; Potency, µM (top dose mostly 102 µM), without a hit: top-dose activity, negative = inhibition, hits mostly inhibitors; also: potency is read from the fitted curve at half-maximal effect; % is scaled to controls: 0 for no effect and ±100 for the full control effect; nearly all actives have a fitted effect of over 75% in size
Target sequence (Q96KQ7 913-1193 limits assumed): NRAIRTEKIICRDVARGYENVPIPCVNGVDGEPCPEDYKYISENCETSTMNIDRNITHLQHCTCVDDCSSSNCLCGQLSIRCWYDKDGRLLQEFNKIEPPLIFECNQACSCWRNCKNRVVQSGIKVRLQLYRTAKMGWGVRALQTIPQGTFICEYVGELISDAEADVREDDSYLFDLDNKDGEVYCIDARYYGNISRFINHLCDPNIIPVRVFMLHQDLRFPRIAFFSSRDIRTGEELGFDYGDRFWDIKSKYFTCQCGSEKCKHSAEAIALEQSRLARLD
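Enzyme 20 nM + cpd, 15 min RT; add b-H3K9 pep 500 nM / SAM 20 uM; 2 h RT; anti-H3K9me1 Ab 0.5 ug/mL + SA donor / anti-rabbit acceptor beads 20 ug/mL each, 10 min; AlphaScreen read.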
CtBP-E1A inh: CtBP/E1A binding inhibition; AlphaScreen GST-E1A/His-CtBP binding, 1536-well; hits give low values; activity change, % (test concentration not listed); actives 0.49% (n = 340,000); AID 651724; in the data active = activity change below about -65%; inconclusive = mostly about -30% to -63%; also: % is scaled to controls: 0 for no effect and ±100 for the full control effect
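Steps: dispense buffer (Tris pH 8.0, NaCl 300 mM, TCEP 1 mM, BSA, Tween 20); add 5X protein mix (GST-E1A, His-CtBP, 125 nM each); pin 23 nL compound; 2 h at 37 °C, dark; add 5X beads (50 ug/mL); 1 h; read.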
Six1-Eya2 blk: Six1/Eya2 interaction inhibition; activity change, % (concentration not given with the values); AlphaScreen GST-Six1/His-Eya2 binding, biochemical; hits give low values; Q15475+O00167; actives 0.56% (n = 360,000); in the data active = activity change below about -65%; inconclusive = mostly about -30% to -63%; also: % is scaled to controls: 0 for no effect and ±100 for the full control effect
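GST-Six1 + His-Eya2 (5X stock: 250/500 nM); Tris pH 8.0, 300 mM NaCl, 0.05% BSA, 0.02% Tween 20; GSH donor/Ni acceptor beads; 1 h 37 °C dark; AlphaScreen readout.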
* = called active by the depositor; ? = inconclusive; / = not tested or not shown; [ ] = remark or other dose. Unless noted, calls follow the shape of the dose curve; as a rule, active = well fitted inhibition curve with a large enough effect; inconclusive = small, poorly fitted or top-dose-only effect; inactive = no such curve, though single readings can be large or run the other way.

SMILES	HP1b chromo inh	BAZ2B block	JMJD2A Tudor inh	G9a inh	CtBP-E1A inh	Six1-Eya2 blk
N#Cc1c(NC(=O)/C=C/C(=O)O)sc2c1CCN(Cc1ccccc1)C2	41.8%	50.1µM*	?	?	/	-1.0
CCOC(=O)c1sc(N)c(C(N)=O)c1C	-13.1%	/	-20.3%	39.8µM*	5.3	-3.8
COc1cccc2cc(-c3n[nH]c(=S)n3C)oc12	-12.1%	-27.6%	7.94µM*	7.08µM*	4.1	-1.1
Cc1ccc(C(=O)NC(=S)NNC(=O)CC#N)cc1	11.4%	-25.8%	?	8.91µM*	-11.7	-4.7
CCOC(=O)c1c(-c2ccc(C)cc2C)csc1NC(=O)c1ccccc1Cl	14.5%	-1.8%	-9.5%	-0.7%[59 µM]	/	/
Cc1cc(C)nc(SCC(=O)NN=C2CCCC2)n1	?	-18.9%	17.8µM*	11.7%[59 µM]	/	-17.1
Cc1cc(C)n(CCC(=O)N/N=C/c2ccc(O)cc2O)n1	28.8%	14.5%	-10.8%	81.3%[59 µM]	-69.3*	-85.9*
Cn1cccc1CC(=O)N/N=C/c1ccco1	1.5%	?	-25.3%	/	-1.0	-2.6
CC(=O)Nc1nonc1-c1nnc(SCC(=O)Nc2ccccc2Cl)n1C	8.0%	1.8%	-10.6%	5.4%[59 µM]	/	/
CCOC(=O)c1cc(S(=O)(=O)N2CCN(c3cc(Cl)ccc3C)CC2)[nH]n1	16.3%[57 µM]	?	?	12.6µM*	/	/
COc1ccccc1/C=N/NS(=O)(=O)c1ccccc1	77.1%	-5.3%	3.0%	?	/	0.3
O=C(CN1C(=O)/C(=C2\SC(=S)N(CCS(=O)(=O)O)C2=O)c2ccccc21)Nc1cccc(Br)c1	50.1µM*	8.91µM*	50.1µM*	8.91µM*	-12.1	-22.0
CCCCN(CC)CCCNC(=O)C1CCN(c2nc3ccc(CC)cc3s2)CC1	14.4%	-1.5%	-16.4%	-33.8%[59 µM]	/	/
Oc1ccccc1C=NNC(=S)NN=Cc1ccccc1O	-16.2%[57 µM]	/	20µM*	/	-94.9*	-80.6*
O=c1c(-c2cccs2)nc2cnc(N3CCOCC3)nc2n1CCc1ccccc1	/	/	/	21.8%[0.501 µM]	/	/
Cc1cc(N2CCCC2)ccc1/C=C1/C(=O)N(C)C(=S)N1C	?	1.58µM*	?	2.51µM*	-22.8	?
COc1ccc(-c2csc(Nc3ccc(S(=O)(=O)Nc4cc(OC)nc(OC)n4)cc3)n2)cc1	?	44.7µM*	?	-11.7%[59 µM]	-20.9	-16.8
Cc1ccc2oc(C(=O)Nc3cccc(Cl)c3)cc(=O)c2c1	26.5%	-14.5%	-15.6%	8.7%[59 µM]	/	/
O=C(O)c1[nH]c2ccccc2c1NS(=O)(=O)c1ccc(F)cc1	1.9%	?	-20.5%	70.8µM*	7.9	3.3
CCCSc1cc(N2CCN(C)CC2)nc(-c2ccc(OC)cc2)n1	-25.4%	50.1µM*	?	50.1µM*	-20.2	-5.5
Cc1ccc(CNC(=O)NC2COc3ccccc3C2)cc1 (stereo not drawn)	25.9%[57 µM]	3.2%	-0.3%	6.1%[59 µM]	/	/
CCCc1nn2c(=O)cc(COC(=O)CNC(=O)COc3ccc(C)cc3)nc2s1	28.5%	-7.5%	-3.3%	9.2%[59 µM]	/	/
CCN1C(=O)/C(=C/c2nc3ccccc3c(=O)n2-c2ccc(C)cc2)c2ccccc21	-8.5%	-31.5%	-19.2%	10.4%[59 µM]	1.2	16.6
COc1ccc(/C=C2\CCCc3c2nc2ccccc2c3C(=O)O)cc1OC	/	-22.4%	/	28.2µM*	/	/
CCOC(=O)c1c(C)[nH]c(C)c1S(=O)(=O)N1CCC(C(=O)Nc2cc(Cl)ccc2OC)CC1	7.1%	-35.3%	-31.2%	-12.1%[59 µM]	/	/
O=C(NC1CCSc2ccccc21)c1ccccc1Br (stereo not drawn)	20.7%	-4.2%	-15.5%	/	8.8	2.5
NS(=O)(=O)c1ccc(CCNC(=O)C2Cc3ccccc3CN2C(=O)c2ccco2)cc1 (stereo not drawn)	34.7%	6.4%	-16.2%	-0.5%	-10.5	6.5
Cc1[nH]c(=O)[nH]c1C(=O)CCCCC(=O)OCC(=O)Nc1ccccn1	-96.2%	0.891µM*	0.794µM*	1.58µM*	-8.9	-0.6
